Data taken from PubChem BioAssay (Tox21).
A number with no mark means an inactive call. Inconclusive results are not listed. A call without a number means that no potency is given here. Calls of active or inactive are those of the source. Unless noted, the call rests on the fitted dose curve; in most records, active means well fitted curve in the direction sought with a large enough effect in the repeat runs; inconclusive means weak or mixed curves; inactive means no such curve, though single readings can be large; an effect the other way counts as inactive or inconclusive.

Legend:
[1] = qHTS assay to identify small molecule antagonists of the TGF-beta/Smad signaling pathway - cell viability counter screen (AID 1346824); further: nearly all actives have a fitted effect of over 50% in size
Procedure, shortened: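 SBE-bla HEK 293T cells were plated overnight at 37 C, then given compounds in DMSO plus TGF-beta1 (added as 0.25 ng/mL solution) for 5 hr. After the bla read, CellTiter-Glo was added to the same wells and luminescence read after 30 min at room temperature.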

[2] = qHTS assay to identify small molecule agonists of the TGF-beta/Smad signaling pathway - cell viability counter screen (AID 1346829); further: top concentration of the series differs between compounds; nearly all actives have a fitted effect of over 45% in size
Procedure, shortened: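 Same-well cytotoxicity: CellTiter-Glo added after the 2 hr room-temperature beta-lactamase substrate step, luminescence measured 30 min later; cells had 5 hr of compound at 37 C.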

[3] = qHTS assay to identify small molecule agonists of the TGF-beta/Smad signaling pathway (AID 1346859; active means well fitted activation curve with a large enough effect in the signal ratio in the repeat runs, not every such curve was filed as active; the % refers to the signal ratio; further: series mostly up to about 77 µM)
Procedure, shortened: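 Each well held 4,000 SBE-bla HEK 293T cells incubated overnight before compound addition; 5 hr later the cleavable FRET substrate went on for 2 hr at room temperature, and fluorescence was read at two emissions.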

[4] = biological target: Thyrotropin-releasing hormone receptor (Homo sapiens) (UniProt P34981); test: qHTS assay to identify small molecule agonists of the thyrotropin-releasing hormone receptor (TRHR) signaling pathway (AID 1346891; calls by dose curve; further: series mostly up to about 58 µM)
Procedure, shortened: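 Screening of agonists relied on calcium signalling in HEK293 cells expressing human TRHR: dye loading 2 h at 37 °C preceded compound addition and a 3-min fluorescence time course.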

[5] = Human pregnane X receptor (PXR) small molecule agonists, qHTS cell viability counter screen (AID 1346977); further: nearly all actives have a fitted effect of over 50% in size
Procedure, shortened: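 Tox21 qHTS format; PXR-Luc HepG2, 2,000/well, charcoal-stripped FBS 5%. Cpd exposure 24hr. Read: CellTiter-Fluor fluorescence, multiplexed with luciferase.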

[6] = Caspase-3/7 induction in HepG2 cells by small molecules, qHTS assay (AID 1346978); further: nearly all actives have a fitted effect of over 15% in size
Procedure, shortened: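 Wild-type HepG2 cells (2,000/well) were settled 5 h at 37 C, 5% CO2, then exposed to compounds in DMSO for 17 h. Caspase-3/7 activity was read by luminescence 30 min after adding Caspase-Glo 3/7 reagent at room temperature.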

[7] = Caspase-3/7 induction in CHO-K1 cells by small molecules, qHTS cell viability counter screen (AID 1346979); further: nearly all actives have a fitted effect of over 35% in size
Procedure, shortened: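 CellTiter-Fluor viability check, qHTS format: wild-type CHO-K1, 16hr compound treatment, 1hr reagent incubation, fluorescence read.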

[8] = Caspase-3/7 induction in CHO-K1 cells by small molecules, qHTS assay (AID 1346980); further: nearly all actives have a fitted effect of over 15% in size
Procedure, shortened: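 Wild-type cells were seeded at 1,500 per well and settled 5 hr at 37 C, 5% CO2, then exposed to DMSO-dissolved compounds for 17 hr. Caspase-Glo 3/7 reagent was added, and luminescence was read after 30min at room temperature.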

[9] = Caspase-3/7 induction in HepG2 cells by small molecules, qHTS cell viability counter screen (AID 1346981); further: series mostly up to about 92 µM; nearly all actives have a fitted effect of over 30% in size
Procedure, shortened: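 CellTiter-Fluor fluorescence measured viability in the same wells used for Caspase-Glo 3/7. HepG2 (wild type) at 2,000 cells/well were pre-incubated 5 hr, dosed, and given reagent at 16 hr, with 1 hr further at 37C.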

[10] = biological target: Nuclear receptor subfamily 1 group I member 2 (Homo sapiens) (UniProt O75469); test: Human pregnane X receptor (PXR) small molecule agonists, qHTS assay (AID 1346982); further: nearly all actives have a fitted effect of over 35% in size
Procedure, shortened: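 Agonist mode: luminescence from ONE-Glo after 24 h compound exposure at 37C in HepG2 cells carrying hPXR-responsive CYP3A4 luciferase, plated in charcoal-stripped serum medium 5 h beforehand.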

[11] = biological target: Cytochrome P450 2C19 (Homo sapiens) (UniProt P33261); test: Cytochrome P450 Family 2 Subfamily C Member 19 (CYP2C19) small molecule antagonists: luciferase reporter qHTS assay (AID 1671197); further: series mostly up to about 120 µM; nearly all actives have a fitted effect of over 65% in size
Procedure, shortened: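 Quantitative high-throughput screen of the Tox21 library using CYP2C19 with proluciferin substrate. Reaction: NADPH regeneration, 37C, 1 h, after 10 min compound preincubation at room temperature. Readout: luminescence.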

[12] = biological target: Voltage-gated inwardly rectifying potassium channel KCNH2 (Homo sapiens) (UniProt Q12809); test: Human Ether-a-go-go-Related Gene (hERG) channel small molecule antagonists: fluorescence cell-based qHTS assay (AID 1671200);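 further: hERG-expressing U2OS cells given a thallium stimulus after FluxOR II dye loading; series mostly up to about 77 µM; nearly all actives have a fitted effect of over 50% in size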
Procedure, shortened: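 Kinetic two-minute fluorescence traces, sampled at 1 s, were collected following thallium stimulus of U2OS cells (1000 per well) that had been cultured overnight at 37 C and loaded with FluxOR II.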

[13] = biological target: Cytochrome P450 3A4 (Homo sapiens) (UniProt P08684); test: Cytochrome P450 Family 3 Subfamily A Member 4 (CYP3A4) small molecule antagonists: luciferase reporter qHTS assay (AID 1671201); further: series mostly up to about 120 µM; nearly all actives have a fitted effect of over 50% in size
Procedure, shortened: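 Proluciferin-to-luciferin conversion by CYP3A4, NADPH-regenerated, 1 h RT; luminescence read as RLU. Ketoconazole as control.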

[14] = biological target: Cytochrome P450 2D6 (Homo sapiens) (UniProt P10635); test: Cytochrome P450 Family 2 Subfamily D Member 6 (CYP2D6) small molecule antagonists: luciferase reporter qHTS assay (AID 1671196)
Procedure, shortened: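 CYP2D6 activity was followed as luminescence from its luciferin product after a 1 h NADPH-driven reaction at room temperature. Enzyme-substrate mix and compound were pre-incubated for 10 min, and the signal was read 20 min after adding detection reagent.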

[15] = biological target: Cytochrome P450 2C9 (Homo sapiens) (UniProt P11712); test: Cytochrome P450 Family 2 Subfamily C Member 9 (CYP2C9) small molecule antagonists: luciferase reporter qHTS assay (AID 1671198)
Procedure, shortened: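 CYP2C9 activity was measured with a P450-Glo proluciferin substrate. Enzyme–substrate mix was held with compound for 10 min at room temperature, then NADPH regeneration solution was added for 1 h at 37C. Luciferin product was read as luminescence.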

[16] = biological target: Thyrotropin-releasing hormone receptor (Homo sapiens) (UniProt P34981); test: qHTS assay to identify small molecule antagonists of the thyrotropin-releasing hormone receptor (TRHR) signaling pathway (AID 1346877; active means well fitted inhibition curve with a large enough effect in the repeat runs, not every such curve was filed as active; further: series mostly up to about 51 µM)
Procedure, shortened: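 Antagonist mode: after a 5 min room-temperature compound exposure, cells were stimulated with 1 nM (final) TRH. Dye-loaded TRHR-HEK293 cells were used, and calcium-dependent fluorescence was followed for 3 min, with 15-point titrations run in triplicate.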

[17] = biological target: Cytochrome P450 1A2 (Homo sapiens) (UniProt P05177); test: Cytochrome P450 Family 1 Subfamily A Member 2 (CYP1A2) small molecule antagonists: luciferase reporter qHTS assay (AID 1671199); further: nearly all actives have a fitted effect of over 50% in size; further: potency means the concentration at half of the fitted maximal effect
Procedure, shortened: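 Luminescence from luciferin formed by CYP1A2 from a proluciferin substrate, read 20 min after detection reagent. Compound was pre-incubated 10 min with enzyme-substrate, and reaction started with NADPH regeneration solution for 1 h at room temperature; furafylline control.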

[18] = biological target: Nuclear receptor subfamily 1 group I member 2 (Rattus norvegicus) (UniProt Q9R1A7); test: Rat pregnane X receptor (rPXR) activation by small molecules, qHTS assay (AID 1346983); settings: rPXR luciferase reporter cells, One-Glo luminescence, 24 h; active compounds read high; further: nearly all actives have a fitted effect of over 20% in size
Procedure, shortened: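 Cell-based rPXR luciferase reporter assay, 2,000 cells per well, rested 5hr at 37 C before compound addition in DMSO, then 24 hr at 37 C. One-Glo reagent was added and luminescence read after 30 min at room temperature.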

[19] = biological target: Nuclear receptor subfamily 1 group I member 2 (Homo sapiens) (UniProt O75469); test: CYP3A4 induction through human pregnane X receptor (PXR) by small molecules, qHTS assay (AID 1346984); further: nearly all actives have a fitted effect of over 40% in size
Procedure, shortened: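 Read-out is luminescence after One-Glo addition, following a 3 hr, 37C incubation with Luciferin-IPA CYP3A4 substrate (3uM final). Before that, compounds were on DPX-2 cells (HepG2 co-transfected with PXR element plus CYP3A4-promoter luciferase) for 24 hr at 37C.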

Chain of Cytochrome P450 3A4 (Homo sapiens) (P08684 whole entry, looked up): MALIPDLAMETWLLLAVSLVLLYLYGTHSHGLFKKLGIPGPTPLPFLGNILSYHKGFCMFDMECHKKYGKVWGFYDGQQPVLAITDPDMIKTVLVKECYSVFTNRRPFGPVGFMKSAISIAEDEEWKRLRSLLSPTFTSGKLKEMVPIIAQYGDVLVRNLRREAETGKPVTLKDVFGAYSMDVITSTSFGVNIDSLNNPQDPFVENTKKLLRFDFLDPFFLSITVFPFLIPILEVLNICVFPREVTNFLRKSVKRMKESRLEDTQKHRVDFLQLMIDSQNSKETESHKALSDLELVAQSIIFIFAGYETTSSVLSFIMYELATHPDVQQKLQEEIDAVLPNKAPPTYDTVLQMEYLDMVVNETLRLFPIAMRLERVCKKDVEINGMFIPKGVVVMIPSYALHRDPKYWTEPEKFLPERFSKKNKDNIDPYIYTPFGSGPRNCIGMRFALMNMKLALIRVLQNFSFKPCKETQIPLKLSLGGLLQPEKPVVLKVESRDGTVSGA
Chain of Cytochrome P450 2D6 (Homo sapiens) (P10635 whole entry, looked up): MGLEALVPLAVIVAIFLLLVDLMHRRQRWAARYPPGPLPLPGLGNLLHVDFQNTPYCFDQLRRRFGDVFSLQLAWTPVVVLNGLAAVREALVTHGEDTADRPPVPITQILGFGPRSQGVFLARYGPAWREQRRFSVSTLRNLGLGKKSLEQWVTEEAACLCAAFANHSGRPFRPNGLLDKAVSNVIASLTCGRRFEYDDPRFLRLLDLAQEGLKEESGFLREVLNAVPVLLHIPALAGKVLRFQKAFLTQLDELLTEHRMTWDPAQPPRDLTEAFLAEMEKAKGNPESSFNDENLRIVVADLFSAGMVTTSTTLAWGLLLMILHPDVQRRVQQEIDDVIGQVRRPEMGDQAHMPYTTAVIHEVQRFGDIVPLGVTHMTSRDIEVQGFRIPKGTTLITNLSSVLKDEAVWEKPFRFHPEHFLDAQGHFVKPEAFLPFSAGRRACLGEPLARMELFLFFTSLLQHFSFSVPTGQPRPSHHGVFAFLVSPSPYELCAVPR
Chain of Cytochrome P450 1A2 (Homo sapiens) (P05177 whole entry, looked up): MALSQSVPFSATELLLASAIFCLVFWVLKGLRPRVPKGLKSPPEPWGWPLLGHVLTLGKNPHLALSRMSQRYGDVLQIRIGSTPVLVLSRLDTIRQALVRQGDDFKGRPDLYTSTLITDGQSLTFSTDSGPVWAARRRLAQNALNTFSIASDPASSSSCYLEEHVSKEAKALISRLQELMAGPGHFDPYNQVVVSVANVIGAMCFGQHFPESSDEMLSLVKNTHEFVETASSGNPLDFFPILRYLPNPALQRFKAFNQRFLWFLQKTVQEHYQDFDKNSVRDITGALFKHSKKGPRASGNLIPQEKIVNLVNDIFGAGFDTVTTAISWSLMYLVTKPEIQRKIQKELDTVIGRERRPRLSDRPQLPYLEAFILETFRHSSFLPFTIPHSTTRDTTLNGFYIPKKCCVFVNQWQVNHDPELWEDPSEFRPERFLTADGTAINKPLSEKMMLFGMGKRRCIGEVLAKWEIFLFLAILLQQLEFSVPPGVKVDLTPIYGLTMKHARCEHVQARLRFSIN
Chain of Cytochrome P450 2C9 (Homo sapiens) (P11712 whole entry, looked up): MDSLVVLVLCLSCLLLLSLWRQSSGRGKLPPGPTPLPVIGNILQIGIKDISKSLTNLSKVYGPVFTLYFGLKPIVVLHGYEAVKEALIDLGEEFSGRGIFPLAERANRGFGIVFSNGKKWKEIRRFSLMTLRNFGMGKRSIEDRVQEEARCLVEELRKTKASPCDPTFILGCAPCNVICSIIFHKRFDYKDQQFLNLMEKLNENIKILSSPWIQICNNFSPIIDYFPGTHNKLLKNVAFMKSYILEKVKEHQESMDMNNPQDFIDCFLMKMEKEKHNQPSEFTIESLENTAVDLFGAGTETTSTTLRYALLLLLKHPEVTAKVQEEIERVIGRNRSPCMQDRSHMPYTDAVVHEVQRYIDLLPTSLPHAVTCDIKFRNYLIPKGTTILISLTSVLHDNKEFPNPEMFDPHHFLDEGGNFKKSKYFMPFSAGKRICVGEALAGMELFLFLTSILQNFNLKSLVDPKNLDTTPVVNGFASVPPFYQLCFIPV
Chain of Voltage-gated inwardly rectifying potassium channel KCNH2 (Homo sapiens) (Q12809 whole entry, looked up): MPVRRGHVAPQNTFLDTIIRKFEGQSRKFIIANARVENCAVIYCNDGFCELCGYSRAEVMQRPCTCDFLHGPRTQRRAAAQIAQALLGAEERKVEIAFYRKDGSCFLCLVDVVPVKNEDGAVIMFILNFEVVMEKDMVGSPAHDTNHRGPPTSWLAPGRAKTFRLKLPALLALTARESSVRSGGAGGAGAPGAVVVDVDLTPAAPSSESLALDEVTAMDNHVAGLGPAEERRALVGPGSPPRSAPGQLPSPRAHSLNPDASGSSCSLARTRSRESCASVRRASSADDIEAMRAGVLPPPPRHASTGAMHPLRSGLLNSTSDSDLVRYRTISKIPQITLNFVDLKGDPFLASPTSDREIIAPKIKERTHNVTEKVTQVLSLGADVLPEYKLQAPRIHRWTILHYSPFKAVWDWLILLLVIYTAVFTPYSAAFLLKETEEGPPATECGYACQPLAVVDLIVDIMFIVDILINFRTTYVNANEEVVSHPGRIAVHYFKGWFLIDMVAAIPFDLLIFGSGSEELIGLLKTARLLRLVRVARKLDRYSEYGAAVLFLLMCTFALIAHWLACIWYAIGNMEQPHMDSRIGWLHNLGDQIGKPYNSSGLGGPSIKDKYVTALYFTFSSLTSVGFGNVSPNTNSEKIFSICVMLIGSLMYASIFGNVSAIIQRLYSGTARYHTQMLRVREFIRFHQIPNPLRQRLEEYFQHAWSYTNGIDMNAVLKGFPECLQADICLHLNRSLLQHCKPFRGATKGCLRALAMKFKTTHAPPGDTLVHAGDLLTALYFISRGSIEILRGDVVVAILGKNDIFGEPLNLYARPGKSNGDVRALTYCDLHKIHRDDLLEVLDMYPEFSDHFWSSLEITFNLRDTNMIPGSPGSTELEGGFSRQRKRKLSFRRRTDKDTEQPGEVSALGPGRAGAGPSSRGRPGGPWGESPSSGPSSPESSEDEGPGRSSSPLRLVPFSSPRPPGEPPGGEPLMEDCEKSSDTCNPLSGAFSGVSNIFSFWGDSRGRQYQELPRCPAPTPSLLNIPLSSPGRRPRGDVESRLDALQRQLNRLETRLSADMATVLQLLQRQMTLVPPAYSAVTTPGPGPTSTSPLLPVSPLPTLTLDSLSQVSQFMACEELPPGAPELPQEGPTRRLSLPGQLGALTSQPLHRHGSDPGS
Chain of Nuclear receptor subfamily 1 group I member 2 (Homo sapiens) (O75469 whole entry, looked up): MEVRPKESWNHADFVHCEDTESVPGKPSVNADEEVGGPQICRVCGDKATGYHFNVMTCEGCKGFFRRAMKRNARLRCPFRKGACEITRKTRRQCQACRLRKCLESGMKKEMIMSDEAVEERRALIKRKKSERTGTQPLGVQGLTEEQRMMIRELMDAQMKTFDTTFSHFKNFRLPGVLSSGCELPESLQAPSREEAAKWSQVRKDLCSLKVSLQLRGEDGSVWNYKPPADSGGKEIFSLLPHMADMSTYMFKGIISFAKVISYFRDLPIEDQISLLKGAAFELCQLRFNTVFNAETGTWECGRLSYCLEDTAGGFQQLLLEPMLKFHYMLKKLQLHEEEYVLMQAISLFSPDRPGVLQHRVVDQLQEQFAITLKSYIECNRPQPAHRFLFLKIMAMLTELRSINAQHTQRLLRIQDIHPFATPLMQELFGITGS
Chain of Thyrotropin-releasing hormone receptor (Homo sapiens) (P34981 whole entry, looked up): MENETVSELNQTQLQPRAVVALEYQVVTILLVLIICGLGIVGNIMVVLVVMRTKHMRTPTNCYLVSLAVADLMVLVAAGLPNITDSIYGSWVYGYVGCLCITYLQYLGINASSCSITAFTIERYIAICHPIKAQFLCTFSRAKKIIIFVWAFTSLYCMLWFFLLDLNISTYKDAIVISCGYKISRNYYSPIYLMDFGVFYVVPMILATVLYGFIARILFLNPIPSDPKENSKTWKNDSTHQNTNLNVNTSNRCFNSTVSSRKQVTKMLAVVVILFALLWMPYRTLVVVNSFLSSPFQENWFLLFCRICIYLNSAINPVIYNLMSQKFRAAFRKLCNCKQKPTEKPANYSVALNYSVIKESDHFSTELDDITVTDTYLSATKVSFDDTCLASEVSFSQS
Chain of Cytochrome P450 2C19 (Homo sapiens) (P33261 whole entry, looked up): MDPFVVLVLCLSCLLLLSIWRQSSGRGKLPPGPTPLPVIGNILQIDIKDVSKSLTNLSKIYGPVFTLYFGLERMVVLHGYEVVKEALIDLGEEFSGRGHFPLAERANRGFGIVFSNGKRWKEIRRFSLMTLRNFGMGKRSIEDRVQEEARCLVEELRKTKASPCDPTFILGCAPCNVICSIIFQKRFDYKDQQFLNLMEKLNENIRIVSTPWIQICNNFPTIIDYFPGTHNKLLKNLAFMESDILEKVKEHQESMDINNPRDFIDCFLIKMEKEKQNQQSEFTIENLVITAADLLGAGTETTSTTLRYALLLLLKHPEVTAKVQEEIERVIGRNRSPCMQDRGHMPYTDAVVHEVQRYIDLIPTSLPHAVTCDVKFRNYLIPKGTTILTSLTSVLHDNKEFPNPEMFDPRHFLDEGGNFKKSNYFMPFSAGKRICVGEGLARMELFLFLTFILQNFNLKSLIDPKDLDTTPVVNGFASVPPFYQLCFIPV
Chain of Nuclear receptor subfamily 1 group I member 2 (Rattus norvegicus) (Q9R1A7 whole entry, looked up): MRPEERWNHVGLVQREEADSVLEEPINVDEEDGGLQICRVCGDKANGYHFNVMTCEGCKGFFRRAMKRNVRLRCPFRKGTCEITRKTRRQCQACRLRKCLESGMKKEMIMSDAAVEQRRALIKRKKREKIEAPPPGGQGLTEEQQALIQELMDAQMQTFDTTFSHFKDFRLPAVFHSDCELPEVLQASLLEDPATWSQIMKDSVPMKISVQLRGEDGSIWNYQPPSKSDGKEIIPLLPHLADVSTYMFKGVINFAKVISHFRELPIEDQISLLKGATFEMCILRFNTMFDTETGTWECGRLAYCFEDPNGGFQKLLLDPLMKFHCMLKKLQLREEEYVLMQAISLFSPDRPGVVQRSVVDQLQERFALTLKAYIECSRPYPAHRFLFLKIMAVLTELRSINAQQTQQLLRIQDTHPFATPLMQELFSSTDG

Row | Structure (SMILES) | outcome [1] | outcome [2] | outcome [3] | outcome [4] | outcome [5] | outcome [6] | Potency [7] | outcome [8] | outcome [9] | Potency [10] | Potency [11] | Potency [12] | Potency [13] | Potency [14] | Potency [15] | outcome [16] | Potency [17] | max activation [18] [%] | Potency [19]
1 | CC(=O)C1C(=O)C=C(C)OC1=O (stereo not given) | inactive | inactive | inactive | inactive | inactive | inactive | inactive | inactive | inactive | inactive | inactive | inactive | inactive |  |  |  |  |  | 
2 | O=C(O)c1cc2ccccc2nc1C(=O)O | inactive | inactive | inactive | inactive | inactive | inactive | inactive | inactive | inactive | inactive |  | inactive | inactive | inactive | inactive |  |  |  | 
3 | C[C@@H](O)C(=O)O | inactive | inactive | inactive | inactive | inactive |  | inactive | inactive | inactive | inactive |  | inactive | inactive | inactive | inactive | inactive | inactive |  | 
4 | C=CCOC(=O)CCCCCC | inactive | inactive | inactive | inactive | inactive | inactive | inactive | inactive | inactive | inactive | inactive | inactive | inactive | inactive | inactive |  | inactive |  | 
5 | CC1(C)Oc2ccc(C#N)cc2[C@@H](N2CCCC2=O)[C@@H]1O | inactive | inactive | inactive |  | inactive |  | inactive | inactive | inactive | inactive | inactive | inactive | inactive | inactive |  |  |  | 0.645 | inactive
6 | CCCCCc1cccc(=O)o1 | inactive | inactive | inactive |  | inactive | inactive | inactive | inactive | inactive | inactive |  | inactive | inactive | inactive |  |  | 35.6 µM (active) |  | 
